Test results as given in PubChem BioAssay (NCI).
Compounds without any hit were thinned out: in the full panel of roughly 79,000, 15% have a hit. A number with no mark means an inactive call. The source made the active and inactive calls. Cut-off read from the data, not from the text of the source: active = growth inhibition above about 70%; inactive = the rest.

Assay: NCI Yeast Anticancer Drug Screen. Data for the sgs1 mgt1 strain (AID 161);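 note: 0% = growth of cultures given vehicle only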
Settings: S. cerevisiae sgs1 mgt1 strain, at 50.0 µM, stronger effect = higher value
Summary of the method: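 Inhibition of yeast growth, normalised to vehicle-treated controls, is reported for a strain bearing genetic alterations in DNA damage repair.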

With Nc1ccc(CC(N)C(=O)O)cc1 (stereo not given) as the compound, how does the growth inhibition read?
The growth inhibition was -22.3%.

With OCCN1OCCCC1c1ccccc1 (stereo not given) as the compound, how does the growth inhibition read?
Its growth inhibition is 1.2%.

Which growth inhibition does the source give for CCOC(=O)/C=C/n1c2ccccc2c(=O)c2cc(OC)ccc21 here?
Its growth inhibition is -18.8%.

For COC(=O)/C(=N\N)C(C(=O)C(=O)Nc1nc(=S)[nH][nH]1)c1nc2ccc([N+](=O)[O-])cc2[nH]c1=O (stereo not given), which growth inhibition is on record?
Its growth inhibition is 10.1%.

With CN(C)CC1CCCC/C1=N\OC(=O)c1ccccc1 (stereo not given) as the compound, how does the growth inhibition read?
The growth inhibition was 4.15%.

For Cc1ccc(-c2cc(C(=O)NN)c(C#N)c(=O)[nH]2)cc1, which growth inhibition is on record?
The growth inhibition was -0.85%.

With CN(/N=C/c1ccc(O)c(/C=N/N(C)c2ccccn2)n1)c1ccccn1 as the compound, how does the growth inhibition read?
The growth inhibition was -3.35%.

For CNC(=O)N(Cl)c1ccc(Cl)cc1, which growth inhibition is on record?
The growth inhibition was 1.9%.

For NC(CC(=O)O)C(=O)OCc1cccc(N=Nc2ccccc2)c1 (stereo not given), which growth inhibition is on record?
The growth inhibition was -7.2%.

Which growth inhibition does the source give for CCc1c[nH]c(C=O)c1CC here?
The growth inhibition was -12.5%.

Which growth inhibition does the source give for O=C1CC(c2ccccc2)S(=O)(=O)c2ccccc2N1 (stereo not given) here?
The growth inhibition was 1.5%.

For O=C1CSC(c2ccccn2)N1CCN1C(=O)CSC1c1ccccn1 (stereo not given), which growth inhibition is on record?
Its growth inhibition is -15.9%.

Which growth inhibition does the source give for O=C(NC(Cc1c[nH]c2ccccc12)(C(=O)O)C(=O)O)OCc1ccccc1 here?
Its growth inhibition is 18.7%.

With O=S1(=O)CS(=O)(=O)OCCCCO1 as the compound, how does the growth inhibition read?
The growth inhibition was 4.9%.

Which growth inhibition does the source give for CCC(COC(=O)C(c1ccccc1)c1ccccc1)NC1CCCCC1 (stereo not given) here?
Its growth inhibition is 44.8%.

With N#CC(C#N)=NO (tested in a mixture with another compound) as the compound, how does the growth inhibition read?
Its growth inhibition is -7.7%.

For Cn1c(N)nc2c1c(=O)[nH]c(=O)n2C, which growth inhibition is on record?
Its growth inhibition is 5.25%.

With COc1ccc2nc(NC(=O)C(=O)C(C(=O)c3ccccc3-c3ccccc3)C3OC(=O)c4ccccc43)sc2c1 (stereo not given) as the compound, how does the growth inhibition read?
Its growth inhibition is -14.2%.

Which growth inhibition does the source give for O=C(O)c1cc(Br)c(O)cc1O here?
Its growth inhibition is -3.35%.

With CCc1cc(C)cc(C(C)(C)C)c1 as the compound, how does the growth inhibition read?
Its growth inhibition is 25.1%.

Which growth inhibition does the source give for O=c1[nH]nc(-c2ccccc2)n1/N=C/c1c(O)ccc2ccccc12 here?
The growth inhibition was 9.15%.

Which growth inhibition does the source give for CC(C)C1CC[N-]CC1.CC(C)C1CC[N-]CC1.[Cl][Pt+2][Cl] here?
Its growth inhibition is 86.3% (active).

Which growth inhibition does the source give for C(=C\c1ccco1)/c1ccco1 here?
Its growth inhibition is 12.3%.

For CC(C)(c1cn(Cc2ccccc2)c2ccccc12)c1cn(Cc2ccccc2)c2ccccc12, which growth inhibition is on record?
Its growth inhibition is 17.9%.

With Cn1c(=O)c2[nH]c(SCC(=O)O)nc2n(C)c1=O as the compound, how does the growth inhibition read?
Its growth inhibition is 3.35%.

For Cc1cc(C)[n+](C)c(/C=C/c2ccc([N+](=O)[O-])cc2)n1, which growth inhibition is on record?
The growth inhibition was 15.6%.

With COc1ccc(NC(=O)/C(Cc2nc3ccccc3[nH]c2=O)=N\O)c(OC)c1 as the compound, how does the growth inhibition read?
Its growth inhibition is -5.1%.

With COc1ccc2c(c1OC)C(Cc1ccccc1)N1CCc3cc4c(cc3C1C2)OCO4 (stereo not given) as the compound, how does the growth inhibition read?
Its growth inhibition is 48%.

For COC1C(O)CC(OC2C(C)OC(Oc3cc(O)c4c(O)c5c(cc4c3)C[C@@H]([C@H](OC)C(=O)[C@@H](O)[C@@H](C)O)[C@H](OC3CC(OC4CC(OC6CC(C)(O)C(O)C(C)O6)C(O)C(C)O4)C(O)C(C)O3)C5=O)CC2OC(C)=O)OC1C (stereo not given in full), which growth inhibition is on record?
The growth inhibition was -32.9%.

For O=C(O)c1cc2ccccc2c(N=Nc2cc(C(F)(F)F)ccc2Cl)c1O, which growth inhibition is on record?
The growth inhibition was -4.05%.

Which growth inhibition does the source give for COc1ccc(CCCCl)c(C2=NCCc3ccccc32)c1 here?
The growth inhibition was -17.3%.

For Cc1cccc(C2ON=C(c3ccccc3)N2C23CC4CC(CC(C4)C2)C3)c1 (stereo not given), which growth inhibition is on record?
Its growth inhibition is -22.1%.

For CCN(CC)C1C(=O)NC1C#Cc1ccccc1 (stereo not given), which growth inhibition is on record?
The growth inhibition was 7.05%.

With CCCCCCN(CCCCCC)CC(O)c1c(Cl)ccc2ccccc12 (stereo not given) as the compound, how does the growth inhibition read?
Its growth inhibition is 99.3% (active).

With COc1ccc2c(c1)CC/C(=C\C1(Sc3ccccc3)CC1)C2O (stereo not given) as the compound, how does the growth inhibition read?
Its growth inhibition is -10.2%.

Which growth inhibition does the source give for C[N+](C)([O-])Cc1cccc(NC(=O)c2ccc(C(=O)Nc3cccc(C[N+](C)(C)[O-])c3)cc2)c1 here?
The growth inhibition was -8.2%.

With CC1(C)C(=O)C(C)(C)C1=NN as the compound, how does the growth inhibition read?
The growth inhibition was -4.45%.

With CCC(CC)NCCCNc1cc(OC)cc2cccnc12 as the compound, how does the growth inhibition read?
Its growth inhibition is 53.8%.

Which growth inhibition does the source give for CC(C)OC(=O)N[C@@H]1c2ccccc2CC[C@H]1I here?
The growth inhibition was 19.3%.

For c1ccc(-c2cc(-c3ccccc3)c(-c3ccccc3)c(-c3ccccc3)c2)cc1, which growth inhibition is on record?
Its growth inhibition is 19.4%.
